Laboratory results reported in PubChem BioAssay (NCI).
This is part of a sample that, as a whole, favours compounds with a hit. Of some 83,000 tested, about 20% had one in any assay.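 How to read the values: 0–100, growth inhibition (40 = 60% inhibited); 0, no net growth; -100 to 0, cell death (-40 = 40% of starting cells died; -100 = all dead).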 Unmarked numbers belong to inactive results. Active and inactive are the calls of the source. How the source made its calls: active means growth percent below 10; inactive means the rest.

Assays:
Experiment in all cases: NCI-60 one-dose screen, 48 h (100 = growth as untreated, 0 = no growth, -100 = all killed)
Conditions in all cases: 10 µM unless noted
NCI-H23 lung = tested on: NCI-H23 lung
NCI-H226 lung = tested on: NCI-H226 lung
NCI-H322M lung = tested on: NCI-H322M lung
HOP-62 NSCLC = tested on: HOP-62 NSCLC
NCI-H460 lung = tested on: NCI-H460 lung
HOP-92 NSCLC = tested on: HOP-92 NSCLC
NCI-H522 lung = tested on: NCI-H522 lung
A549/ATCC NSCLC = tested on: A549/ATCC NSCLC
786-0 renal = tested on: 786-0 renal
COLO 205 colon = tested on: COLO 205 colon

Compound | growth (NCI-H23 lung) | growth (NCI-H226 lung) [%] | growth (NCI-H322M lung) [%] | growth (HOP-62 NSCLC) | growth (NCI-H460 lung) | growth (HOP-92 NSCLC) | growth (NCI-H522 lung) | growth (A549/ATCC NSCLC) | growth (786-0 renal) | growth (COLO 205 colon)
COc1ccc(-c2nc(/C=C3\C(=O)N(C)c4ccccc43)c3ccccn23)cc1 | 76.2% | 63.8 | 88.3 | 62.7% | 63.4% | 84.1% | 58.7% | 88.7% | 38.3% | 119%
Cc1cccc[n+]1C1c2ccccc2-c2ccccc21 | 103% | 96.1 | 107 | 70.5% | 106% | 68.9% | 57.9% | 78.8% | 90.7% | 75.3%
CN(CCC(=O)c1ccccc1)CCC(=O)c1ccccc1 | 91.5% | 97.4 | 96.4 | 100% | 97.9% | 72.6% | -87.7% (active) | 97.7% | 65.4% | 89.3%
CCN1CCN(c2cc(C)nc(N(CCNc3ccnc4cc(Cl)ccc34)Cc3ccc4c(c3)OCO4)n2)CC1 | 13.6% | 47.7 | 28.3 | -14.3% (active) | 8.38% (active) | 44.6% | -81.7% (active) | 2.91% (active) | -76.8% (active) | -89.5% (active)
C[C@]1(O)CC(=O)[C@]2(O)C3=C(C=C[C@]2(O)C1)C(=O)c1c(O)cccc1C3=O | -6.78% (active) | 89.3 | 86.1 | 49% | 74.9% | -12.2% (active) | -59.5% (active) | 103% | 9.83% (active) | -81.3% (active)
COc1ccc(CNc2c3ccccc3nc3ccccc23)c(OC)c1 | 34.9% | 46.3 | 40 | 47.2% | 16.6% | -13.6% (active) | 40.6% | 35.2% | 39.1% | 24.6%
C[C@@H]1O[C@@H](O[C@@H]2C[C@H](c3ccc4c(c3O)C(=O)C3=C(C4=O)[C@@]4(O)C(=O)C[C@](C)(O)C[C@@]4(O)C=C3)O[C@H](C)[C@H]2O)CC[C@@H]1O[C@H]1C[C@@H](O)[C@H](O)[C@@H](C)O1 | 100% | 116 | 106 | 113% | 105% | 149% | 41.5% | 95.3% | 103% | -19.1% (active)
Cc1nnc(-c2ccc3c(c2)nc(/C=C/c2ccccc2)n3C2CCCCC2)o1 | 88.3% | 104 | 85.9 | 83% | 82.4% | 79.7% | 68.6% | 52.5% | 92.2% | 79.7%
CCNC(=O)Oc1ccc(/C(=C(/CC)Cc2ccccc2)c2ccc(OCCN3CCCC3)cc2)cc1 | 101% | 99.4 | 91 | 83.2% | 94.1% | 62.1% | 100% | 98.4% | 91.2% | 102%
COC(=O)c1nc(-c2ccccc2)oc1S(=O)(=O)NCC(c1ccc(Cl)cc1)N1CCOCC1 (stereo not given) | 89.1% | 90.7 | 98.3 | 96.3% | 87.2% | 70.9% | 23.8% | 90.5% | 51.9% | 78.1%
N#C/C(=C\c1ccc(-c2cccc(C(F)(F)F)c2)o1)c1ccccc1 | 79.7% | 77.4 | 86 | 88.1% | 97.1% | 87.5% | 84.6% | 94.3% | 99.9% | 101%
O=C(/C=C/c1cccc(Cl)c1Cl)Nc1ncc(Cc2ccccc2Cl)s1 | 79.2% | 67.7 | 78.5 | 42.4% | 33.9% | 61.6% | 17.5% | 58.2% | 68.7% | 45.4%
CC1(C)N=C(N)N=C(N)N1c1ccc(CCCCc2ccccc2)c(Cl)c1 | 6.38% (active) | 34.7 | 31.6 | 21.7% | 4.96% (active) | 19.3% | -6.62% (active) | 15.9% | 16.3% | -75.8% (active)
